# Assay outcomes from PubChem.
# a7 integrin act: qHTS for Activators of Integrin-Mediated Alleviation for Muscular Dystrophy; AID 624291, 2012; alpha7betagal myoblasts, beta-gal FDG fluorescence, 48 h; Potency, µM (doses to about 38.3 µM), without a hit: at the top dose activation, usual class: activators; 350,000 compounds, 0.064% hits; active means well fitted activation curve with a large enough effect; inconclusive means small, poorly fitted or top-dose-only effect; inactive means no such curve, though single readings can be large or run the other way;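 further: potency means the concentration at half of the fitted maximal effect; 100% = response of the positive control SU9516; nearly all actives have a fitted effect of over 60% in size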
#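 Alpha7betagal+/- myoblasts (passage 13) were plated 16-24 hr, then exposed to compounds (1:260 dilution of DMSO stock) for 48 hours at 37C. After MPER lysis, β-galactosidase reporter activity was read as FDG fluorescence (ex 480/em 540) after 30 minutes.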
# D3 ag: qHTS of D3 Dopamine Receptor Agonist: qHTS; 410,000 compounds, 0.58% hits; D(3) dopamine receptor (Homo sapiens), P35462; D3R DiscoveRx beta-arrestin cells, luminescence, 90 min; AID 652048, 2013; max activation, %; in the data active means max activation above about 30%; further: 0% is about no effect
# Target sequence (P35462 whole entry, looked up): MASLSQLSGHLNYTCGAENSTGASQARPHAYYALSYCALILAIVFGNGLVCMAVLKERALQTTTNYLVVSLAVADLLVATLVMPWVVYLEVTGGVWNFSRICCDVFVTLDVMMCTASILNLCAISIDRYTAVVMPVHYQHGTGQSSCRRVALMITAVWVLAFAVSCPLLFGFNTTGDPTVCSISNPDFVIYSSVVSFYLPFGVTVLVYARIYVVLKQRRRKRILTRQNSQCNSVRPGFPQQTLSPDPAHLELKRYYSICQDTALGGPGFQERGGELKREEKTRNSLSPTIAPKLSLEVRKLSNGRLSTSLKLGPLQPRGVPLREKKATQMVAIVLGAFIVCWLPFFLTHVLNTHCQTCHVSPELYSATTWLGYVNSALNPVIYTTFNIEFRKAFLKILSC
#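 Cells at 1500/well, incubated overnight, then treated with pinned compounds (dopamine as control) for 90 min at 37 degrees C. DiscoveRx reagent added for 30 - 60 minutes at room temperature; luminescence read.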
# D3 antag: qHTS of D3 Dopamine Receptor Antagonist: qHTS; D(3) dopamine receptor (Homo sapiens), P35462; D3R cells, DiscoveRx beta-arrestin luminescence, antagonist mode; hits give low values; AID 652054, 2013; 360,000 compounds, 2.5% hits; max response, negative = inhibition, %; in the data active means max response below about -50%; inconclusive means no clear call, values can overlap the other calls; further: on the % scale 0 is the no-effect control and ±100 the full control effect
#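 Cells expressing the human receptor were seeded at 1500 cells/well, incubated overnight at 37 degrees C in 5% CO2, then exposed to library compounds with dopamine controls for 90 minutes at 37 degrees C before luminescent detection.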
# * hit, by the source's call; ? = inconclusive; · = not tested or not shown. In the library only some 2.9% were active in any assay of this set; here they are far more common.
SMILES,a7 integrin act,D3 ag,D3 antag
COc1ccc(N2CCN(CCCNC(=O)c3cc4sccc4n3C)CC2)cc1,-27.2%,-64.5,-57.3*
CCOC(=O)c1c(C2COc3ccccc3O2)csc1N (stereo unspecified),-11.7%,-0.5,1.1
C/C(=N/NC(N)=S)c1cc2ccc(O)cc2oc1=O,-14.6%,8.0,37.6
O=C(C1CCCN(Cc2ccccc2Br)C1)N1CCCCC1 (stereo unspecified),1.7%,-6.2,-84.6*
CC(C)NC(=O)c1ccc(CN2CCc3ccccc3C2)cc1,0.0%,-18.0,-65.9*
O=C(CCN1CCN(c2ccccc2)CC1)c1ccc(Cl)cc1,7.2%,-3.3,-70.1*
O=C(NNS(=O)(=O)c1ccc(Br)cc1)c1sccc1-n1cccc1,-4.6%,2.9,0.3
COc1ccc(S(=O)(=O)NCc2ccc(C(=O)NCCN(C)Cc3ccccc3)cc2)cc1,·,-17.6,-61.8*
CCCNC(=O)c1ccccc1NC(=O)Cc1ccc(OC)c(S(=O)(=O)N2CCOCC2)c1,1.3%,4.9,15.6
CCN(CC)S(=O)(=O)c1cccc(NC(=O)COC(=O)CCC(=O)c2cccs2)c1,?,2.9,10.2
O=c1c(Cc2c(F)cccc2Cl)c(O)ccn1Cc1ccc2c(c1)OCO2,5.9%,-3.3,-1.3
COc1cccc(N2CCN(CC(=O)Nc3ccccc3C(=O)NCCc3ccccc3)CC2)c1,-25.1%,33.8*,26.9
CC(C)(C)c1cccc(P(=O)(c2ccccc2)c2ccccc2)c1O,-9.7%,-0.8,14.6
COc1ccc(CNCC2COc3ccccc3O2)cc1 (stereo unspecified),33.5%,4.1,-100.5*
O=C1c2ccccc2C(=O)c2c(/C=C/N3CCCCC3)ccnc21,-45.5%,0.9,?
Cc1ccc(C(c2nnnn2Cc2cccs2)N2CCN(Cc3ccc4c(c3)OCO4)CC2)cc1 (stereo unspecified),-19.7%,-22.1,-53.1*
Cc1nn(-c2ccccc2)c2sc(C(=O)NCCN3CCOCC3)cc12,3.7%,2.7,-71.0*
Cc1cc(SC#N)cc(C)c1NC(=O)CCl,-43.5%,-4.6,-9.6
CC1=NN(c2nc(-c3ccc(C)cc3)cs2)C(=O)C1N=Nc1ccccc1O (stereo unspecified),-31.1%,-12.7,-64.5*
Cc1c(Cl)cnc(NC(=O)CSc2nnnn2C)c1Cl,-17.5%,0.0,14.2
O=C(NCCN1CCC(n2c(=O)[nH]c3ccccc32)CC1)c1ccccc1,·,-12.7,-113.2*
OC(CSc1ccccc1Cl)CN1CCN(c2ccccc2F)CC1 (stereo unspecified),-5.0%,1.1,-67.1*
COCCNC(=O)c1ccc(C)cc1C,10.9%,-6.8,-1.1
COc1ccc(OC)c2c1C(=O)c1ccccc1C2=O,-9.5%,-0.6,14.0
Cc1ccc(C)c(Oc2ncnc(N)c2[N+](=O)[O-])c1,-7.9%,1.6,2.4
SMILES,a7 integrin act,D3 ag,D3 antag
Oc1ccc(CNc2ccccc2F)c2cccnc12,-62.0%,2.3,9.7
O=C1NCCCC1C(=O)N/N=C/c1ccccc1O (stereo unspecified),?,5.3,24.9
CC(O)(c1ccc(F)c(F)c1)c1nc(/C=C/c2ccccc2)cs1 (stereo unspecified),·,-9.8,0.0
O=C(Cn1cc([N+](=O)[O-])ccc1=O)N1CCc2ccccc2C1,0.4%,6.3,-3.2
COC(=O)[C@]1(C)N[C@H](CN(C)C(=O)Nc2ccc(Cl)cc2)[C@@H]2C(=O)N(Cc3ccccc3)C(=O)[C@@H]21,12.4%,-5.3,?
Cc1ccc(-c2csc3ncnc(SCC(=O)Nc4nnc(C)s4)c23)cc1,3.0%,3.5,13.0
Cc1cc(C)n(-c2nc3ccccc3nc2Nc2ccc(N(C)C)cc2)n1,·,15.6,·
CC12C(=O)N(c3nccs3)C(=O)C1(C)C1CCC2O1 (stereo unspecified),21.6%,-5.7,-11.9
CC(=O)Nc1ccc(-c2ccnc3c2CC(C(=O)NCc2ccc(N4CCN(C)CC4)cc2)O3)cc1 (stereo unspecified),·,1.4,9.0
Cc1nn(-c2ccccc2)c(C)c1NC(=O)COc1ccc(C#N)cc1,-2.9%,1.3,19.4
Cc1cc(Sc2ncnc(N)c2[N+](=O)[O-])ncn1,-63.5%,-26.8,-70.9*
O=C1C(Cl)=C(NCCc2ccccc2)C(=O)c2ccccc21,-71.0%,-12.7,-71.5*
C=CCc1ccc(OCCn2cncn2)c(OC)c1,-12.1%,0.1,13.8
CC1CCN(C(=O)CN2CC(C)Sc3ccccc32)CC1 (stereo unspecified),·,-1.5,·
CCOc1ccc(NC(=O)CSc2nc3cccnc3n2CCOC)cc1,-39.9%,3.0,2.1
O=C(O)c1ccc(NC2=Nc3cccc4cccc2c34)cc1,10.5%,1.4,-5.8
CCn1c(SCC(=O)c2ccc(C)cc2)nnc1-c1ccoc1C,-9.1%,7.5,-14.3
COC(=O)c1ccc(NS(=O)(=O)c2cc(-c3cc(C)no3)ccc2OC)cc1,-2.1%,0.9,-51.5*
O=C(Cn1nc(Cc2cccnc2)c2ccccc2c1=O)Nc1ccc2c(c1)OCO2,8.3%,-3.7,0.0
O=C(Cc1ccccc1)NC1CCN(Cc2ccccc2)CC1,5.6%,-17.3,?
O=C(CCC(=O)OCc1cccc([N+](=O)[O-])c1)Nc1ccc(F)cc1,3.0%,0.8,-10.4
CC(=O)Nc1ccc(N(C(=O)c2cnccn2)C(C(=O)NC2CCCCC2)c2ccc(O)cc2)cc1 (stereo unspecified),29.9%,-4.6,-10.4
CSCCC(NC(=O)c1ccc([N+](=O)[O-])cc1Cl)C(=O)OCC(=O)N1CCN(C(C)=O)CC1 (stereo unspecified),12.7%,-21.3,-19.3
COc1ccc2cc(C#N)c(N3CCN(Cc4nnnn4CCC(C)C)CC3)nc2c1,18.5%,-8.1,22.8
O=C1c2ccccc2C(=O)c2c(O)c(O)cc(O)c21,·,-92.2,-66.9*
SMILES,a7 integrin act,D3 ag,D3 antag
COc1cc(-c2nnc(SCC(=O)c3cc(C)n(CC4CCCO4)c3C)o2)cc(OC)c1OC (stereo unspecified),1.1%,-3.7,0.5
O=C(CN1CCN(c2ccccc2F)CC1)c1c[nH]c2ccccc12,4.8%,-2.7,?
CN1C(=O)/C(=C\c2ccncc2)SC1=Nc1ccccc1,4.8%,-0.7,16.5
CCN(CC)CCCn1c(=S)[nH]c2ncccc2c1=O,3.8%,-11.3,-52.9*
COc1cc(N2C(=O)C=CC2=O)c(OC)cc1Cl,-64.1%,-30.2,-89.1*
CCOC(=O)c1cccc(NC(=O)c2cc3c(=O)n(Cc4ccccc4)ccc3nc2C)c1,·,-5.8,·
